In the supplement of paper PMC12494721:
Where a name gives a salt, the structure may show the parent alone.

How the values were obtained:
Settings in all cases: incubation time: 27 h, anaerobic, 37 °C;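 for the amine columns active = adjusted P below 0.05 in both replicates with a change the same way and a mean fold change under 0.8 or over 1.25; inactive = the rest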
[1] = tested on: Clostridium sporogenes DSM 1664; assay: growth (OD595) fold change vs plate DMSO controls (fold change (ratio)); higher = more growth
How it was run: (§1)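 Shaken 96-well cultures in mGAM, grown anaerobically for 27 h at 37 °C, were read at 595 nm. OD came from blank-subtracted readings, corrected for background with 20 µM compound solutions in water and scaled by a calibration factor of 5. Growth is the fold change versus the plate's median DMSO control. Values average 2 biological replicates, and any fold change above 1.5 is NA.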

[2] = tested on: Escherichia coli IAI1; assay: as above
How it was run: as §1

[3] = tested on: Klebsiella aerogenes DSM 30053; assay: as above
How it was run: as §1

[4] = tested on: Ruminococcus gnavus DSM 108212; assay: as above
How it was run: as §1

[5] = tested on: Klebsiella aerogenes DSM 30053; assay: fold change of Histamine concentration vs plate DMSO controls (fold change (ratio)); higher = more amine produced, active = hit call of the paper (significant change in both replicates, either direction)
How it was run: (§2)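 Amines were quantified by LC–triple-quadrupole MS in dynamic MRM mode against external calibration curves, with drift correction within each batch. The samples were whole anaerobic mGAM cultures of four gut bacterial strains, grown for 27 h at 37 °C in 80 µL wells and extracted with cold acetonitrile/methanol with 0.1% formic acid, then centrifuged. Values are reported as fold change over DMSO controls on the same plate. The mean of 2 biological replicates is given.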

[6] = tested on: Clostridium sporogenes DSM 1664; assay: fold change of Tryptamine concentration vs plate DMSO controls (fold change (ratio)); higher = more amine produced, active = hit call of the paper (significant change in both replicates, either direction)
How it was run: as §2

[7] = tested on: Ruminococcus gnavus DSM 108212; assay: as above
How it was run: as §2

[8] = tested on: Escherichia coli IAI1; assay: fold change of Putrescine concentration vs plate DMSO controls (fold change (ratio)); higher = more amine produced, active = hit call of the paper (significant change in both replicates, either direction)
How it was run: as §2

[9] = tested on: Klebsiella aerogenes DSM 30053; assay: as above
How it was run: as §2

[10] = tested on: Escherichia coli IAI1; assay: fold change of Cadaverine concentration vs plate DMSO controls (fold change (ratio)); higher = more amine produced, active = hit call of the paper (significant change in both replicates, either direction)
How it was run: as §2

[11] = tested on: Klebsiella aerogenes DSM 30053; assay: as above
How it was run: as §2

[12] = tested on: Ruminococcus gnavus DSM 108212; assay: fold change of 2-Phenylethylamine concentration vs plate DMSO controls (fold change (ratio)); higher = more amine produced, active = hit call of the paper (significant change in both replicates, either direction)
How it was run: as §2

Structure (SMILES)	growth [1]	growth [2]	growth [3]	growth [4]	fold change of Histamine concentration [5]	fold change of Tryptamine concentration [6]	fold change of Tryptamine concentration [7]	fold change of Putrescine concentration [8]	fold change of Putrescine concentration [9]	fold change of Cadaverine concentration [10]	fold change of Cadaverine concentration [11]	fold change of 2-Phenylethylamine concentration [12]
OC[C@H]1O[C@H](O[C@]2(CCl)O[C@H](CCl)[C@@H](O)[C@@H]2O)[C@H](O)[C@@H](O)[C@H]1Cl [Sucralose] (50 µM)	1	0.927	1.03	1.36	0.892 (inactive)	1.28 (active)	1.11 (inactive)	0.948 (inactive)	0.943 (inactive)	1.09 (inactive)	1.06 (inactive)	1.2 (inactive)
Oc1cc(O)c2c(c1)O[C@H](c1ccc(O)c(O)c1)[C@@H](O)C2 [Cianidanol] (20 µM)	1.04	0.998	0.998	1.06	1.03 (inactive)	1.26 (active)	0.867 (inactive)	0.977 (inactive)	0.95 (inactive)	0.859 (inactive)	0.993 (inactive)	0.978 (inactive)
CNC1(C)C2CCC(C2)C1(C)C (stereo not drawn) [Mecamylamine hydrochloride] (20 µM)	1.03	1.06	1.02	1.17	1.02 (inactive)	1.06 (inactive)	1.03 (inactive)	0.992 (inactive)	0.994 (inactive)	0.968 (inactive)	1 (inactive)	1.06 (inactive)
CC(=O)O[C@@]12CO[C@@H]1C[C@H](O)[C@@]1(C)C(=O)[C@H](O)C3=C(C)[C@@H](OC(=O)[C@H](O)[C@@H](NC(=O)OC(C)(C)C)c4ccccc4)C[C@@](O)([C@@H](OC(=O)c4ccccc4)[C@H]21)C3(C)C [Docetaxel] (20 µM)	0.864	1	1.03	1.05	1.05 (inactive)	0.991 (inactive)	1 (inactive)	1.02 (inactive)	1.01 (inactive)	1.02 (inactive)	0.998 (inactive)	0.956 (inactive)
CC(=O)N1CCN(c2ccc(OCC3COC(Cn4ccnc4)(c4ccc(Cl)cc4Cl)O3)cc2)CC1 (stereo not drawn) [Ketoconazole] (20 µM)	1.17	0.988	1	0.945	0.927 (inactive)	1.03 (inactive)	0.984 (inactive)	1.04 (inactive)	0.979 (inactive)	1.02 (inactive)	0.994 (inactive)	0.937 (inactive)
O=S(=O)(O)NC1CCCCC1 [Cyclamic acid] (50 µM)	1.16	0.998	0.991	0.998	1.01 (inactive)	1.03 (inactive)	1.01 (inactive)	1.03 (inactive)	1.01 (inactive)	0.989 (inactive)	0.991 (inactive)	1.02 (inactive)
c1cnc(N2CCN(Cc3ccc4c(c3)OCO4)CC2)nc1 [Piribedil] (20 µM)	0.986	1	1.07	0.998	0.934 (inactive)	1.18 (inactive)	1.02 (inactive)	1.03 (inactive)	0.971 (inactive)	0.962 (inactive)	0.996 (inactive)	0.991 (inactive)
CCC[C@@H]1C[C@@H](C(=O)N[C@@H]([C@H]2O[C@H](SC)[C@H](O)[C@@H](O)[C@H]2O)[C@@H](C)O)N(C)C1 [Lincomycin hydrochloride] (20 µM)	0.767	0.925	0.981	0.121	0.952 (inactive)	0.761 (active)	0.129 (active)	0.531 (inactive)	0.682 (active)	0.967 (inactive)	1.02 (inactive)	0.117 (active)
Cn1c([N+](=O)[O-])cnc1COC(N)=O [Ronidazole] (20 µM)	0.00699	1.05	0.963	0.0625	0.617 (active)	0.0193 (active)	0.0355 (active)	0.99 (inactive)	0.97 (inactive)	1.17 (inactive)	1.03 (inactive)	0.0387 (active)
CC(C)c1nc(CN(C)C(=O)N[C@H](C(=O)N[C@@H](Cc2ccccc2)C[C@H](O)[C@H](Cc2ccccc2)NC(=O)OCc2cncs2)C(C)C)cs1 [Ritonavir] (20 µM)	1.01	0.962	0.987	0.983	1.08 (inactive)	0.822 (inactive)	0.942 (inactive)	0.943 (inactive)	1.01 (inactive)	0.99 (inactive)	0.985 (inactive)	0.939 (inactive)
CC(C)(c1ccc(O)cc1)c1ccc(O)cc1 [Bisphenol A] (20 µM)	0.972	1.04	1	0.996	1.01 (inactive)	0.959 (inactive)	0.976 (inactive)	0.981 (inactive)	0.988 (inactive)	0.991 (inactive)	0.985 (inactive)	0.942 (inactive)
CC(=O)Oc1c(C)cccc1C(=O)O [Cresopirine] (20 µM)	1.04	0.974	1.03	0.935	0.972 (inactive)	1.06 (inactive)	0.962 (inactive)	0.977 (inactive)	1.02 (inactive)	0.998 (inactive)	1.01 (inactive)	0.945 (inactive)
Fc1ccc(C(c2ccc(F)cc2)N2CCN(C/C=C/c3ccccc3)CC2)cc1 [Flunarizine dihydrochloride] (20 µM)	1.15	1.05	1.1	0.897	0.894 (inactive)	1.05 (inactive)	0.851 (inactive)	1.07 (inactive)	0.981 (inactive)	0.979 (inactive)	1.04 (inactive)	0.977 (inactive)
NC(=O)NC1NC(=O)NC1=O (stereo not drawn) [Allantoin] (20 µM)	1.05	1.14	1	1.09	1.02 (inactive)	1.11 (inactive)	1.17 (inactive)	1.1 (inactive)	0.972 (inactive)	0.983 (inactive)	1.02 (inactive)	1.05 (inactive)
Nc1nc(O)c2ncn(CCC(CO)CO)c2n1 [Penciclovir] (20 µM)	1.11	1.12	1.06	1.14	0.824 (inactive)	1.07 (inactive)	1.08 (inactive)	1.08 (inactive)	0.962 (inactive)	0.996 (inactive)	1.02 (inactive)	1.12 (inactive)
Nc1nc(Cl)nc2c1ncn2[C@H]1C[C@H](O)[C@@H](CO)O1 [Cladribine] (20 µM)	0.964	0.974	1.06	0.893	0.841 (inactive)	1.06 (inactive)	0.925 (inactive)	0.684 (inactive)	0.984 (inactive)	0.934 (inactive)	1.02 (inactive)	0.957 (inactive)
CC(C)CC(=O)N[C@H](C(=O)N[C@H](C(=O)N[C@@H](CC(C)C)[C@@H](O)CC(=O)N[C@@H](C)C(=O)N[C@@H](CC(C)C)[C@@H](O)CC(=O)O)C(C)C)C(C)C [Pepstatin A] (20 µM)	1.1	1	1	1.06	1.02 (inactive)	1.06 (inactive)	1.05 (inactive)	0.953 (inactive)	1.01 (inactive)	0.961 (inactive)	0.999 (inactive)	1.06 (inactive)
CC(=O)NS(=O)(=O)c1ccc(N)cc1 [Sulfacetamide sodic hydrate] (20 µM)	0.934	0.995	0.974	0.888	1.02 (inactive)	0.976 (inactive)	1.06 (inactive)	1.02 (inactive)	0.996 (inactive)	0.98 (inactive)	0.993 (inactive)	1.08 (inactive)
C=CCc1ccc(OC)c(OC)c1 [Methyleugenol] (20 µM)	0.942	1.08	0.993	1.06	0.992 (inactive)	0.986 (inactive)	1.02 (inactive)	1.02 (inactive)	0.921 (inactive)	0.988 (inactive)	1.15 (inactive)	1.02 (inactive)
CC1(C)O[C@@H]2C[C@H]3[C@@H]4CCC5=CC(=O)CC[C@]5(C)[C@@]4(F)[C@@H](O)C[C@]3(C)[C@]2(C(=O)CCl)O1 [Halcinonide] (20 µM)	1.17	1.01	1.05	1.07	0.941 (inactive)	0.989 (inactive)	0.963 (inactive)	0.988 (inactive)	0.994 (inactive)	1.02 (inactive)	1.01 (inactive)	0.978 (inactive)
CC(C)(C)C(=O)OCOC(=O)[C@@H]1N2C(=O)[C@@H](NC(=O)[C@H](N)c3ccccc3)[C@H]2SC1(C)C [Pivampicillin] (20 µM)	0	0.949	0.986	0	1.04 (inactive)	0.0632 (active)	0.0656 (active)	1.01 (inactive)	1 (inactive)	0.968 (inactive)	0.976 (inactive)	0.0585 (active)
NS(=O)(=O)Cc1noc2ccccc12 [Zonisamide] (20 µM)	0.883	1.01	0.994	1.01	1.02 (inactive)	1.07 (inactive)	0.863 (inactive)	1.07 (inactive)	1.01 (inactive)	1.05 (inactive)	1 (inactive)	0.806 (inactive)
CC(C)NCC(O)c1ccc2ccccc2c1 (stereo not drawn) [Pronethalol hydrochloride] (20 µM)	1.12	1.01	0.993	0.98	0.97 (inactive)	0.978 (inactive)	1.04 (inactive)	1.01 (inactive)	0.986 (inactive)	0.994 (inactive)	0.982 (inactive)	1.05 (inactive)
CNC[C@H](O)[C@@H](O)[C@H](O)[C@H](O)CO [Meglumine] (20 µM)	0.956	1.07	1.05	0.994	0.883 (inactive)	1.04 (inactive)	1.02 (inactive)	1.25 (inactive)	0.979 (inactive)	0.99 (inactive)	1.06 (inactive)	0.998 (inactive)
